Screens from PubChem.
L3MBTL1 block – qHTS Assay for the Inhibitors of L3MBTL1; Lethal(3)malignant brain tumor-like protein 1 (Homo sapiens), Q9Y468; AlphaScreen L3MBTL1–H3K9me1 peptide binding; Potency, µM (doses to about 57.1 µM), without a hit: at the highest dose activity, negative = inhibition, actives largely listed as inhibitors; 0.66% of 230,000 active; AID 485360, 2010; also: nearly all actives have a fitted effect of over 60% in size
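L3MBTL1 (50 nM) pre-complexed 30 min with biotinylated H3(1-15)K9me1 peptide (75 nM), then compounds added for 30 min at room temperature; AlphaScreen streptavidin donor/nickel chelate acceptor beads (10 ug/mL final) read after 30 min dark incubation.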
GoLoco inh red – qHTS Assay for Inhibitors of RGS12 GoLoco Motif Activity (Red Fluorophore). Potency, µM (top dose mostly 61.6 µM), inactives show at the highest dose activity, negative = inhibition, usual class: inhibitors. 0.44% of 230,000 active. AID 880, 2007. Guanine nucleotide-binding protein G(i) subunit alpha-1 (Homo sapiens), P63096. Gai1:RGS12 GoLoco peptide FP, rhodamine, 10 min; active = well fitted inhibition curve with a large enough effect, not every such curve was filed as active; inactive = no such curve, though single readings can be large or run the other way; also: nearly all actives have a fitted effect of over 30% in size
Target sequence (P63096 whole entry, looked up): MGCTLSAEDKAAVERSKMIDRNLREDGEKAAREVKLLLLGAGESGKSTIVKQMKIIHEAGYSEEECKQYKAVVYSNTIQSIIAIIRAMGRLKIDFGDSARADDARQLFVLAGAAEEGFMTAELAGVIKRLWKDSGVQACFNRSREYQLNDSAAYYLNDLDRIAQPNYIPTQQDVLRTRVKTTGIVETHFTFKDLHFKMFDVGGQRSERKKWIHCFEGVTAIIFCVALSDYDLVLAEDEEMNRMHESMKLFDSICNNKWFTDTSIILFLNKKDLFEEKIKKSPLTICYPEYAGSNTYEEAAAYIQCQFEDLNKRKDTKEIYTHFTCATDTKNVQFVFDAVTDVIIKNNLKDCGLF
RECQ1 inh-1 – qHTS Assay for Inhibitors of RecQ-Like Dna Helicase 1 (RECQ1). ATP-dependent DNA helicase Q1 (Homo sapiens), P46063. RECQ1 DNA unwinding, red fluorescence kinetic read. Potency, µM (top dose mostly 57.3 µM), for the others: at the top dose activity, negative = inhibition, most hits filed as inhibitors. 0.54% of 240,000 active. AID 2549, 2010;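 also: plate controls were vehicle for no effect and no enzyme for full effect; nearly all actives have a fitted effect of over 30% in size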
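RECQ1T1 50 nM; forked duplex (20 bp + 30-nt ss tails) 200 nM, ATP 2 mM final; pH 8.0, 2 mM MgCl2, 2.5 ug/ml poly(dI-dC); 15 min compound preincubation; discontinuous kinetic read over 2 h at RT.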
APE1 inh – qHTS Assay for Inhibitors of the Human Apurinic/apyrimidinic Endonuclease 1 (APE1). DNA repair nuclease/redox regulator APEX1 (Homo sapiens), P27695. recombinant APE1, TAMRA/BHQ-2 abasic DNA cleavage fluorescence. Potency, µM (doses to about 65.8 µM), for the others: at the highest dose activity change, negative = inhibition, most hits filed as inhibitors. 0.35% of 350,000 active;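 also: plate controls were vehicle for no effect and reference inhibitor for full effect; nearly all actives have a fitted effect of over 55% in size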
Target sequence (P27695 whole entry, looked up): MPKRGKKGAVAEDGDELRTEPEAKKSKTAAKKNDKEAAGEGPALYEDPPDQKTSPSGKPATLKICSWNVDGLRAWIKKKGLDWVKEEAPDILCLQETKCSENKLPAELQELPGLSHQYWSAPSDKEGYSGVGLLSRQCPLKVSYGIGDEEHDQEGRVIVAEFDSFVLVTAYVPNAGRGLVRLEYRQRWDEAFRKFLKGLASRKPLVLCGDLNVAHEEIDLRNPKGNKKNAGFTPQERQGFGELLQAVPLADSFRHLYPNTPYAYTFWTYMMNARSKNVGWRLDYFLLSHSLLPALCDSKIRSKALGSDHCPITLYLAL
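Compound pre-exposure to 0.75 nM APE1, 15 min at ambient temperature. Reaction initiated with 50 nM TAMRA/BHQ-2 THF substrate, read immediately in kinetic mode, 525 nm excitation, 598 nm emission.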
BLM helicase inh – qHTS Assay for Inhibitors of Bloom's syndrome helicase (BLM); 0.2% of 350,000 active; Potency, µM (series often up to 56.1 µM), for the others: at the top dose activity change, negative = inhibition, hits mostly inhibitors; RecQ-like DNA helicase BLM (Homo sapiens), P54132; recombinant BLM DNA unwinding, fluorescence dequenching;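 also: plate controls were vehicle for no effect and no enzyme for full effect; nearly all actives have a fitted effect of over 35% in size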
JMJD2E inh – qHTS Assay for Inhibitors of Human Jumonji Domain Containing 2E (JMJD2E); Lysine-specific demethylase 4E (Homo sapiens), B2RXH2; JMJD2E catalytic domain, FDH-coupled NADH fluorescence (FDH is formaldehyde dehydrogenase); Potency, µM (doses to about 57.1 µM), inactives show top-dose activity change, negative = inhibition, hits mostly inhibitors; 1.6% of 230,000 active; AID 2147, 2009; active = well fitted inhibition curve with a large enough effect, not every such curve was filed as active; inconclusive = small, poorly fitted or top-dose-only effect, or another doubt; inactive = no such curve, though single readings can be large or run the other way;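 also: 0% = wells with enzyme and -100% = buffer wells without enzyme; nearly all actives have a fitted effect of over 50% in size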
RECQ1 inh conf – Confirmation qHTS Assay for Inhibitors of RecQ-Like Dna Helicase 1 (RECQ1) | shares compounds with RECQ1 inh-1 | RECQ1 helicase DNA unwinding, fluorescence | Potency, µM (top dose mostly 229 µM), for inactives: at the highest dose activity change, negative = inhibition, most hits filed as inhibitors | 28% of 610 active; also: nearly all actives have a fitted effect of over 45% in size
RECQ1 ADP FP – Counterscreen for RECQ1 Inhibitors: ADP Fluorescence Polarization Displacement Assay; ADP fluorescence polarization displacement counterscreen; shares compounds with RECQ1 inh-1; Potency, µM (top dose mostly 228 µM), for the others: at the highest dose activity change, negative = inhibition, actives largely listed as inhibitors; 27% of 530 active; also: nearly all actives have a fitted effect of over 45% in size
RECQ1 inh-2 – Confirmation qHTS Assay for Inhibitors of RecQ-Like Dna Helicase 1 (RECQ1) - Round 2 Cherry Picks; shares compounds with RECQ1 inh-1; recombinant RECQ1 DNA unwinding, red fluorescence; Potency, µM (doses to about 119 µM), for inactives: at the highest dose activity, negative = inhibition, hits mostly inhibitors; 15% of 1,100 active; AID 504841, 2011; also: nearly all actives have a fitted effect of over 50% in size
Active calls of the source: *; i = inactive; ? = inconclusive; . = not tested or not shown; [ ] = dose if it differs, or a comment. The entries come from a sample that favours hits as a whole. Unless noted, calls follow the shape of the dose curve; as a rule, active = well fitted curve in the direction sought with a large enough effect; inconclusive = small, poorly fitted or top-dose-only effect, or another doubt; inactive = no such curve, though single readings can be large; an effect the other way counts as inactive or inconclusive. Unless noted, % is scaled to controls: 0 for no effect and ±100 for the full control effect; potency is read from the fitted curve at half-maximal effect.

SMILES	L3MBTL1 block	GoLoco inh red	RECQ1 inh-1	APE1 inh	BLM helicase inh	JMJD2E inh	RECQ1 inh conf	RECQ1 inh-2	others
C/C(=N\N=C(c1ccccc1)c1ccccc1)c1cccs1	-4%	2%	18µM*	-1%	-9%	-4%	-4%[114 µM]	.	RECQ1 ADP FP=-9%[91.9 µM]
O=C(O)C/C(=C\c1ccc(N2CCOCC2)c([N+](=O)[O-])c1)c1nc2ccccc2s1	-8%	13%	-20%	-2%	-14%	-8%	112µM*	.	RECQ1 ADP FP=?
COc1ccc(OC)c(Nc2nc(NCCCN(C)C)nc(N)c2[N+](=O)[O-])c1	-12%	-1%	?	?	?	3%	.	?
CCC(=O)N1CCCc2cc(S(=O)(=O)NCc3cccs3)ccc21	.	-9%	-1%	-1%	-1%	-1%	.	.
O=C(/C=C/c1ccccc1Cl)c1ccc(O)cc1	-8%	1%	-14%	-5%	-6%	7%	.	.
O=C(CN(c1ccccc1)S(=O)(=O)c1ccccc1)NCCSCc1ccco1	-14%	-7%	14µM*	7.9µM*	-27%	-29%	50µM*	?	RECQ1 ADP FP=50µM*
COc1cccc([C@@H]2Oc3ccc(OC)cc3C(=O)[C@H]2OC(=O)NC2CCCC2)c1	.	-5%	i	2%	-4%	?	.	.
Cc1ccc(-n2nc(-c3ccco3)cc2C(=O)O)cc1	.	-9%	20µM*	?	0%	?	.	?
CN(C)S(=O)(=O)c1cccc(NC(=S)Nc2cc(Cl)cc(Cl)c2)c1	.	3%	-5%	17%	-4%	-8%	.	.
O=C(O)CCC(NC(=O)C1CCCN1C(=O)OCc1ccccc1)C(=O)O (stereo not drawn)	21%	-20%	-19%	4%	3%	1%	3%	.	RECQ1 ADP FP=?
COc1ccc(Cl)cc1NC(=O)Cn1ncc2c3ccccc3n(C)c2c1=O	.	.	.	.	-5%	.	.	.
Nc1c(C(=O)Nc2ccccc2F)sc2nc(-c3cccnc3)ccc12	.	4%	32µM*	13%	-6%	-7%	.	-15%
COc1ccccc1Oc1nc2ccccn2c(=O)c1/C=C(\C#N)C(=O)Nc1c(C)n(C)n(-c2ccccc2)c1=O	1%	17%	0%	2%	-9%	-15%	5%	.	RECQ1 ADP FP=28%
Cc1ccc(Oc2nc3ccccn3c(=O)c2/C=C(\C#N)C(=O)Nc2c(C)n(C)n(-c3ccccc3)c2=O)c(C)c1	-1%	2%	-1%	2%	-4%	?	-2%	.	RECQ1 ADP FP=10%
COC(=O)Cn1c(=NC(=O)c2ccc(OC)cc2)sc2cc(OC)ccc21	13%	6%	-4%	-3%	-4%	?	.	.
Cc1ccc(-c2csc(NC(=O)/C=C/c3ccco3)c2C(=O)O)cc1	?	-5%	22µM*	?	?	?	?	-30%	RECQ1 ADP FP=-9%[91.9 µM]
CCN(CCCCN1C(=O)c2ccccc2C1=O)c1ccc2c(c1)C(=O)N(C)C2=O	-19%	8%	28µM*	?	-24%	-4%	.	?
c1ccc(-c2csc(N3CCCCCC3)n2)cc1	11%	-2%	-3%	-4%	-4%	1%	.	.
CCOC(=O)c1sc2ncn(CC(=O)Nc3cc(Cl)ccc3C)c(=O)c2c1C	.	.	.	.	-2%	.	.	.
Cc1ccc(S(=O)(=O)/N=C2/NC(=O)/C(=C\c3ccco3)S2)cc1	-10%	-1%	?	-11%	-5%	-1%	.	-20%
O=c1c2c(nc3n1CCCCC3)sc1c(O)c(Br)ccc12	.	-34%	-7%	-3%	-9%	0%	.	.
CC(=O)C(Sc1ccc2nnc(-c3ccc(F)cc3)n2n1)C(C)=O	8%	9%	-16%	-6%	1%	?	.	.
Cc1ccc(NC(=O)c2ccccc2NS(=O)(=O)c2ccc(Cl)s2)cc1	9%	-7%	40µM*	16%	-6%	2%	.	-18%
CC(=O)N1c2ccccc2[C@@H](C)[C@@H]1C	16%	.	.	61%	.	.	.	.
Cc1ccc(S(=O)(=O)N2CCN(CC(=O)N/N=C/c3ccc(C)o3)CC2)cc1	1%	-1%	-4%	2%	-7%	4%	.	.
SMILES	L3MBTL1 block	GoLoco inh red	RECQ1 inh-1	APE1 inh	BLM helicase inh	JMJD2E inh	RECQ1 inh conf	RECQ1 inh-2	others
Cc1ccc(/C=N/NC(=O)Cc2c[nH]c3ccccc23)c(C)c1	-7%	12%	-3%	23%	-6%	1%	.	.
COc1ccc(Nc2ccccc2N)cc1	-7%	142%	22µM*	-5%	-24%	10µM*	.	45µM*
O=[N+]([O-])c1cc2nc(O)c(O)nc2cc1[N+](=O)[O-]	.	5%	0%	-5%	0%	.	.	.
CCOc1ccc(/C=C(\C(=O)O)c2ccc(S(=O)(=O)N3CCOCC3)s2)cc1OC	-13%	4%	1%	-7%	-20%	-4%	-2%	.	RECQ1 ADP FP=?
CNc1ccncc1S(=O)(=O)NC	3%	-8%	-20%	-2%	1%	-7%	.	.
COc1ccc2oc(C(=O)NC(C)c3ccccn3)c(C)c2c1 (stereo not drawn)	2%	.	.	-6%	.	.	.	.
Cc1ccc(CSC2=Nc3ccccc3C3=NC(CC(=O)NCc4ccco4)C(=O)N23)cc1 (stereo not drawn)	?	24%	?	-11%	2%	?	.	?
